The results in this text go back to ChEMBL document CHEMBL1961873, “Compounds: GSK PKIS; Assays: Nanosyn kinase panel” (2012).

What is called inhibition is the drop in the measured response relative to a control, in per cent.

Where “and” joins values, the source holds several entries; their conditions need not be identical. Equal values may be shown once.

The target in experiment [1] is T1, Inhibitor of nuclear factor kappa-B kinase subunit epsilon (Homo sapiens) (UniProt Q14164).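 Further: reported values are averaged percent inhibition figures against human IKKε.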
T1 sequence (whole entry): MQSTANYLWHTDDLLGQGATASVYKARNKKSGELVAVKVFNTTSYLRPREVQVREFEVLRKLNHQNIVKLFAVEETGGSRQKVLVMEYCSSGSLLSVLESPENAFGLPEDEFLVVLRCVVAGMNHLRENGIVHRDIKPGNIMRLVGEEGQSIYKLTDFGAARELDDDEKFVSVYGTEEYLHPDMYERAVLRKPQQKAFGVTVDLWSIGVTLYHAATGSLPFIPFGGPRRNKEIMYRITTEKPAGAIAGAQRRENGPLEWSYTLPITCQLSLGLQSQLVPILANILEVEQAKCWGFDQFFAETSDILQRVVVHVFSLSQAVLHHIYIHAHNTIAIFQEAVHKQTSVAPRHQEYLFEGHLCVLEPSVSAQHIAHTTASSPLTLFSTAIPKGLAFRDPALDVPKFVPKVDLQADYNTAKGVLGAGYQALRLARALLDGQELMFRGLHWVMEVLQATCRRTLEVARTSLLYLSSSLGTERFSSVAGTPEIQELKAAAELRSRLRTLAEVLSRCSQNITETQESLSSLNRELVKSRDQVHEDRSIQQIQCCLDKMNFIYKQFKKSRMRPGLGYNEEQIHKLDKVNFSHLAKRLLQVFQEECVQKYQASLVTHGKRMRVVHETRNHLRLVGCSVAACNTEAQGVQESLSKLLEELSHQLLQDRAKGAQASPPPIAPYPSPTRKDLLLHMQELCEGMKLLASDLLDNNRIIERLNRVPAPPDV
Particulars: at 1 µM.

The target in experiment [2] is T2, Serine/threonine-protein kinase Nek1 (Homo sapiens) (UniProt Q96PY6).
T2 sequence (whole entry): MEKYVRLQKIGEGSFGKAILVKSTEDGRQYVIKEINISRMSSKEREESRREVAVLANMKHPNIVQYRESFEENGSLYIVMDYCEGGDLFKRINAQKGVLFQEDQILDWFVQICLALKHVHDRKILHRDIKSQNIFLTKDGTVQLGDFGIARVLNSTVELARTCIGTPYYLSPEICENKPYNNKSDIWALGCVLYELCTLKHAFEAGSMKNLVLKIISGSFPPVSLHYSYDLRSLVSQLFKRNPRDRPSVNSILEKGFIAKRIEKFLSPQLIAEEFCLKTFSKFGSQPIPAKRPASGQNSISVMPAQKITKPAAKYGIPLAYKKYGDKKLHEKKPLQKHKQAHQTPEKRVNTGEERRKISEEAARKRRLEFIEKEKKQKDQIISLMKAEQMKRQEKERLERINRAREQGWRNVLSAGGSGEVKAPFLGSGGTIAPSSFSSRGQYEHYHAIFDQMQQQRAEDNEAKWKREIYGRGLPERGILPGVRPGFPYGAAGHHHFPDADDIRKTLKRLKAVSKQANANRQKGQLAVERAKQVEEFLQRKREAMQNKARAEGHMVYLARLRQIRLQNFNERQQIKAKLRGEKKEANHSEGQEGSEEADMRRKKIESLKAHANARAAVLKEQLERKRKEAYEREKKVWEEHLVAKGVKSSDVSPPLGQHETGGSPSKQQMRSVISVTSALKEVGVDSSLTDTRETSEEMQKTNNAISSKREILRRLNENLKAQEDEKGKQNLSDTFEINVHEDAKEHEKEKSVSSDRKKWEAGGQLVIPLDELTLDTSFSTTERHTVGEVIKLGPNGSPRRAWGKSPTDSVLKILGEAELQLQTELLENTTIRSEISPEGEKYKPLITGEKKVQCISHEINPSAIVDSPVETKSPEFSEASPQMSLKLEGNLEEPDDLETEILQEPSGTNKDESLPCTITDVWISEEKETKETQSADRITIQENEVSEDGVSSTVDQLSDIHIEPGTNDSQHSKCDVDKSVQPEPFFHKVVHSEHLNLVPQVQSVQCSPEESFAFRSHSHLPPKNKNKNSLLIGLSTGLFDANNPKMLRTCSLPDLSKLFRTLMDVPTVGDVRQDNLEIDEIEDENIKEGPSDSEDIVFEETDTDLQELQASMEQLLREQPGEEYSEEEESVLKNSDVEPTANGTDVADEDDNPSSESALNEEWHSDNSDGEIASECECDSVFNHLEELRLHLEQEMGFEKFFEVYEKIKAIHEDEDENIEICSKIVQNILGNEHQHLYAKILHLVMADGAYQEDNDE
Particulars: at 0.1 µM.

For experiment [3], the target named is T2, Serine/threonine-protein kinase Nek1 (Homo sapiens). Particulars: at 1 µM.
The target of experiment [4] is T3, Serine/threonine-protein kinase Nek2 (Homo sapiens) (UniProt P51955).
T3 sequence (whole entry): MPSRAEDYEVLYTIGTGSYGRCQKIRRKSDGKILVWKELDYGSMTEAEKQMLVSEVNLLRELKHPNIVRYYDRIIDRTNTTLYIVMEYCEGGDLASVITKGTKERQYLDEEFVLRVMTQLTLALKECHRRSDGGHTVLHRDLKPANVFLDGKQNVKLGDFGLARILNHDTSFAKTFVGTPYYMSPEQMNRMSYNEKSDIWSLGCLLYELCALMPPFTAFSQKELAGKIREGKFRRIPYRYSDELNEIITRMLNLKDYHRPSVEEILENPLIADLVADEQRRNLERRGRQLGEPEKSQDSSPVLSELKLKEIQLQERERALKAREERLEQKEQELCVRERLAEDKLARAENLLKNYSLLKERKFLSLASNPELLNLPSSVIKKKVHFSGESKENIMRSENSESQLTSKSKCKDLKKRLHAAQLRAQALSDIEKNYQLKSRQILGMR
Particulars: at 0.1 µM.

Experiment [5] addresses T3, Serine/threonine-protein kinase Nek2 (Homo sapiens). Particulars: at 1 µM.
In experiment [6] the target is Serine/threonine-protein kinase Nek6 (Homo sapiens) (UniProt Q9HC98). The following applies: at 0.1 µM.
Chain of Serine/threonine-protein kinase Nek6 (Homo sapiens) (Q9HC98 whole entry): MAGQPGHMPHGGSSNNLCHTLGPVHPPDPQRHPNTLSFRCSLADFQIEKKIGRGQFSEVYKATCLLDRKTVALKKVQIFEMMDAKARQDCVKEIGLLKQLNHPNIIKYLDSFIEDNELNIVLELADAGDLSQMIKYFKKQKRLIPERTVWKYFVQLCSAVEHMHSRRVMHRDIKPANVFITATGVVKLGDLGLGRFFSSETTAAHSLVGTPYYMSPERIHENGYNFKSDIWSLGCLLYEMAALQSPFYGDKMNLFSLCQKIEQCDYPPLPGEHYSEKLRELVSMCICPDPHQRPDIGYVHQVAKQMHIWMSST
Experiment [7] has the same target. Particulars: at 1 µM.
For experiment [8], the target named is Serine/threonine-protein kinase Nek7 (Homo sapiens) (UniProt Q8TDX7). The following applies: at 0.1 µM.
Chain of Serine/threonine-protein kinase Nek7 (Homo sapiens) (Q8TDX7 whole entry, looked up): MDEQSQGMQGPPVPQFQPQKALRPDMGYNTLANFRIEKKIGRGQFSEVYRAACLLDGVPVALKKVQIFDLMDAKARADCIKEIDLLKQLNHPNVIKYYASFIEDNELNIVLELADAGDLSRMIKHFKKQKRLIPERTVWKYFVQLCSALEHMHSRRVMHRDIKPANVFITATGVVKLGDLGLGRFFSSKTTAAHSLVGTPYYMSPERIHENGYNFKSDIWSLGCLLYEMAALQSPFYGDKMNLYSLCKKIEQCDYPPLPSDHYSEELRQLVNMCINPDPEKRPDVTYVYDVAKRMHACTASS
Experiment [9] shares this target. Particulars: at 1 µM.
For experiment [10], the target named is T4, Serine/threonine-protein kinase Nek9 (Homo sapiens) (UniProt Q8TD19).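 Further: reported value is the mean percent inhibition of NEK9.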
T4 sequence (whole entry): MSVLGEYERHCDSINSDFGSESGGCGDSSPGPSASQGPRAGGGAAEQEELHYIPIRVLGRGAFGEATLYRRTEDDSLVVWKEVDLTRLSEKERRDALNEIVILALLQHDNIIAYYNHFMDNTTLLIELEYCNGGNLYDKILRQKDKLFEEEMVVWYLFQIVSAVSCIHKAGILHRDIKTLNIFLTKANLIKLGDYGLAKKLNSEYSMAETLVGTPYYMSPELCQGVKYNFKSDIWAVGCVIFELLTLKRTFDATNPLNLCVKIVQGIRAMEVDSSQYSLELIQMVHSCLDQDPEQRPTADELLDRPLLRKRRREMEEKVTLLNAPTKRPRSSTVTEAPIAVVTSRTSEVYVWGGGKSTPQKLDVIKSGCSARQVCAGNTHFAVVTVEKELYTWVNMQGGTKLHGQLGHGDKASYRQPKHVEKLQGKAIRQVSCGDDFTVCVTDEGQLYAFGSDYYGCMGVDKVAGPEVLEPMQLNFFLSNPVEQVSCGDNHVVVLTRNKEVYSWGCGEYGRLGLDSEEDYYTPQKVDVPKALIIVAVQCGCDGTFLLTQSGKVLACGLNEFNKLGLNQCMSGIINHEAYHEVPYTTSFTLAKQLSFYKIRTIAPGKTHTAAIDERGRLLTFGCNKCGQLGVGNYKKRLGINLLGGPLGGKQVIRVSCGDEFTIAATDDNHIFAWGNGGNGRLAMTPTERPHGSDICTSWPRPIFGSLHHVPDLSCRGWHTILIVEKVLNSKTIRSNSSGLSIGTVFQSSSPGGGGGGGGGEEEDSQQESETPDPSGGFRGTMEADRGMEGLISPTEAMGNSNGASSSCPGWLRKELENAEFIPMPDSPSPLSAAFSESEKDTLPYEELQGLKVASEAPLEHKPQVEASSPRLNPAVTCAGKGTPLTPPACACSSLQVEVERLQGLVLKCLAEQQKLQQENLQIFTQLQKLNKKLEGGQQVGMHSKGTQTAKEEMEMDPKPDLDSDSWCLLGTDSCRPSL
The following applies: at 0.1 µM.

Consider `Nc1ncnc2occ(-c3ccc(NC(=O)Nc4cc(C(F)(F)F)ccc4F)cc3)c12`, for which the inhibition in experiment [1] is 11.5% and 1.35%; in experiment [2] it was 4.57% and -0.38%; in [3], 34.7% and 18.1%; in experiment [4], 1.72% and -2.9%; in [5], -2.44% and -3.79%; in experiment [6] it was 2.68% and -0.01%. The inhibition in experiment [7] was -0.68% and -1.16%; in experiment [8], 2.87% and -5.06%; in experiment [9], -8.19% and -5.1%; in experiment [10] it was 5.05% and 5.01%.
